PMC11062922 (Nature Chemical Biology, 2023)

Experiments:
Parameters in all cases: species or system human, MV4-11 + K-562 + COLO205 + SK-N-BE2 + OVCAR-8
AMPK-alpha2 = details: compound concentrations: 100 nM and 1000 nM (sheet 'Samples')
CIT = details: compound concentrations: 100 nM and 1000 nM (sheet 'Samples')
CLK2 = details: compound concentrations: 100 nM and 1000 nM (sheet 'Samples')
CSNK2A1 = details: read-out: Kinobeads Data; compound concentrations: 100 nM and 1000 nM (sheet 'Samples'); n = 1
CSNK2A2 = details: read-out: Kinobeads Data; compound concentrations: 100 nM and 1000 nM (sheet 'Samples'); n = 1
DDR1 = details: compound concentrations: 100 nM and 1000 nM (sheet 'Samples')
DDR2 = details: compound concentrations: 100 nM and 1000 nM (sheet 'Samples')
DYRK1B = details: compound concentrations: 100 nM and 1000 nM (sheet 'Samples')
EPHB1 = details: compound concentrations: 100 nM and 1000 nM (sheet 'Samples')
[1] = test system: JAK2(JH1domain-catalytic); details: compound concentrations: 100 nM and 1000 nM (sheet 'Samples')
LCK = details: compound concentrations: 100 nM and 1000 nM (sheet 'Samples')
MAP3K4 = details: compound concentrations: 100 nM and 1000 nM (sheet 'Samples')
MEK5 = details: compound concentrations: 100 nM and 1000 nM (sheet 'Samples')
MERTK = details: compound concentrations: 100 nM and 1000 nM (sheet 'Samples')
NEK2 = details: compound concentrations: 100 nM and 1000 nM (sheet 'Samples')
NEK6 = details: compound concentrations: 100 nM and 1000 nM (sheet 'Samples')
PKAC-beta = details: compound concentrations: 100 nM and 1000 nM (sheet 'Samples')
SLK = details: compound concentrations: 100 nM and 1000 nM (sheet 'Samples')
SYK = details: compound concentrations: 100 nM and 1000 nM (sheet 'Samples')
TBK1 = details: compound concentrations: 100 nM and 1000 nM (sheet 'Samples')
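Note: kinobeads ε competition pulldown from cell lysate, compound preincubated 45 min at 4 °C, bound kinases quantified by LC–MS/MS relative to DMSO control.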

COc1cc(Nc2ncc3c(C)nc(-c4cc5ccccc5[nH]4)n3n2)cc(OC)c1OC [GW869516X]
no target: Kinobeads Data (AMPK-alpha2) | Kinobeads Data (CIT) | Kinobeads Data (CLK2) | Kinobeads Data (DDR1) | Kinobeads Data (DDR2) | Kinobeads Data (DYRK1B) | Kinobeads Data (EPHB1) | Kinobeads Data [1] | Kinobeads Data (LCK) | Kinobeads Data (MAP3K4) | Kinobeads Data (MEK5) | Kinobeads Data (MERTK) | Kinobeads Data (NEK2) | Kinobeads Data (NEK6) | Kinobeads Data (PKAC-beta) | Kinobeads Data (SLK) | Kinobeads Data (SYK) | Kinobeads Data (TBK1)
78 nM: potency estimated from few doses (CSNK2A1)
56 nM: potency estimated from few doses (CSNK2A2)
